From PubChem BioAssay (Tox21)
Results filed as inconclusive are left out. The source made the active and inactive calls. Unless noted, the call rests on the fitted dose curve; in most records, active means well fitted curve in the direction sought with a large enough effect in the repeat runs; inconclusive means weak or mixed curves; inactive means no such curve, though single readings can be large; an effect the other way counts as inactive or inconclusive.

Experiments:
[1] = target: Aryl hydrocarbon receptor (Homo sapiens) (UniProt P35869); experiment: qHTS assay to identify small molecule that activate the aryl hydrocarbon receptor (AhR) signaling pathway (AID 743085); further: nearly all actives have a fitted effect of over 15% in size; further: potency means the concentration at half of the fitted maximal effect;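 on activation: HG2L7.5c1 human HepG2 liver cells with stably integrated DRE-driven firefly reporter; series mostly up to about 70 µM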
Sequence of Aryl hydrocarbon receptor (Homo sapiens) (P35869 whole entry, looked up): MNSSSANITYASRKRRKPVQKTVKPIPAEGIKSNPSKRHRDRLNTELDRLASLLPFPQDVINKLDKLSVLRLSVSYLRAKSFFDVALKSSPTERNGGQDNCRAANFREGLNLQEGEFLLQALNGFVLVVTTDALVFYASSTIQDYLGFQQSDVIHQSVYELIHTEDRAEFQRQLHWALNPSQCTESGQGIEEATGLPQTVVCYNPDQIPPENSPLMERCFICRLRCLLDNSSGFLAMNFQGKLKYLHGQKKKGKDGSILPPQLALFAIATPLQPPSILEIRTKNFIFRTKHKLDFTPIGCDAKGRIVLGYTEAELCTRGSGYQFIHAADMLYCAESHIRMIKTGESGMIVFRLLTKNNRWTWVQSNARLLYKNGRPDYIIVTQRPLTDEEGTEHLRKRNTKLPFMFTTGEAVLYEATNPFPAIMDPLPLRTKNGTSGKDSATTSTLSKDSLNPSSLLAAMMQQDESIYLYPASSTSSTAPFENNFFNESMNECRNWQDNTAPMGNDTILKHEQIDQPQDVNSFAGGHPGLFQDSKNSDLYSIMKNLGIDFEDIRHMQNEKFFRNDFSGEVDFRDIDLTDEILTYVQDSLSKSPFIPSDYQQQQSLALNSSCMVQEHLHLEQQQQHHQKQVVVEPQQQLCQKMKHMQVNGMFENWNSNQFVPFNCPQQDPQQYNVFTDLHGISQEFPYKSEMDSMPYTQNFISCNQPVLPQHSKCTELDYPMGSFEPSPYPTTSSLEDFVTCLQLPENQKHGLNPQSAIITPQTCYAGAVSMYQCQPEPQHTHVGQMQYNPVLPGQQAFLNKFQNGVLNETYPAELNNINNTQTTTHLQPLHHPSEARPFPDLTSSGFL
Procedure, shortened: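 Cell line HG2L7.5c1 (human hepatoma, 20× DRE-luc). Plated, 5 h 37C, compound/DMSO added, 24 h 37C. CellTiter-Fluor 30 min 37C → fluorescence; then ONE-Glo 30 min RT → luminescence.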

[2] = qHTS assay to identify small molecule that activate the aryl hydrocarbon receptor (AhR) signaling pathway - cell viability counter screen (AID 743086); further: nearly all actives have a fitted effect of over 45% in size; further: potency means the concentration at half of the fitted maximal effect
Procedure, shortened: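 HepG2-AhR-luc (HG2L7.5c1) cells, 4000/well, were preincubated 5 h at 37C, exposed to compound in qHTS format for 24 hr at 37C, then given CellTiter-Fluor for 30 min; viability was read as fluorescence in the reporter wells.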

[3] = target: Peroxisome proliferator-activated receptor gamma (Homo sapiens) (UniProt P37231); experiment: qHTS assay to identify small molecule agonists of the peroxisome proliferator-activated receptor gamma (PPARg) signaling pathway (AID 743094; active means well fitted activation curve with a large enough effect in the signal ratio in the repeat runs, not every such curve was filed as active; the % refers to the signal ratio)
Sequence of Peroxisome proliferator-activated receptor gamma (Homo sapiens) (P37231 whole entry, looked up): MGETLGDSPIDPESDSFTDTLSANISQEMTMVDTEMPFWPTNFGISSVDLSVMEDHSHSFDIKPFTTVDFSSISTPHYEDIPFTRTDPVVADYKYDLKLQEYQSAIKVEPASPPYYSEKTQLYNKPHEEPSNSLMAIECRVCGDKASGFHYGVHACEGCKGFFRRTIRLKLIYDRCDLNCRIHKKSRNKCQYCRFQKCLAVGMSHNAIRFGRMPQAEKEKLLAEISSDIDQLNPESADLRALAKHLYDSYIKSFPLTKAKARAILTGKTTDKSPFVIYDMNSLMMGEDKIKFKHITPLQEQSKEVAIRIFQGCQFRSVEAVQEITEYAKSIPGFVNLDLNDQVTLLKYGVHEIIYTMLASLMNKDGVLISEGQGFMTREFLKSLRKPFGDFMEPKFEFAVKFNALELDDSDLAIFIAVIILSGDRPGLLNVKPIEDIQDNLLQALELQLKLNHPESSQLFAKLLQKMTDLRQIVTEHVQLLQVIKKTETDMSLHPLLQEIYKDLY
Procedure, shortened: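 HEK293H PPARg-bla cells, 5 h settle at 37C/5% CO2; compound (DMSO) 17 h, 37C; B/G FRET substrate 1 h RT; fluorescence intensity read-out. qHTS format.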

[4] = qHTS assay to identify small molecule antagonists of the peroxisome proliferator-activated receptor gamma (PPARg) signaling pathway - cell viability counter screen (AID 743194); details: Potency: co-treated with 50 nM rosiglitazone; further: nearly all actives have a fitted effect of over 55% in size
Procedure, shortened: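 PPARg-UAS-bla HEK293H cells were plated, rested 5 h at 37 C, then treated with compounds plus rosiglitazone (50 nM final) for 17 h at 37 C; viability was then read by CellTiter-Glo luminescence after 30 min at room temperature.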

[5] = qHTS assay for small molecule agonists of the antioxidant response element (ARE) signaling pathway (AID 743202; active means well fitted activation curve with a large enough effect in the signal ratio in the repeat runs, not every such curve was filed as active; the % refers to the signal ratio; further: potency means the concentration at half of the fitted maximal effect)
Procedure, shortened: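 Following a 16 h, 37 C exposure of reporter HepG2 cells (ARE-driven beta-lactamase, 2,000 cells/well) to compounds, FRET substrate was applied for 2 h at room temperature and fluorescence intensity recorded.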

[6] = qHTS assay for small molecule agonists of the antioxidant response element (ARE) signaling pathway - cell viability counter screen (AID 743203; calls by dose curve; further: nearly all actives have a fitted effect of over 55% in size)
Procedure, shortened: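 Luminescence read-out (CellTiter-Glo, 30 min at room temperature) measured cell viability in the same wells as the ARE beta-lactamase reporter. HepG2 ARE-bla cells were treated with compounds for 16 hrs at 37C/5% CO2.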

[7] = qHTS assay for small molecule activators of the heat shock response signaling pathway - cell viability counter screen (AID 743209); further: nearly all actives have a fitted effect of over 50% in size
Procedure, shortened: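 HSE-bla HeLa; 1500 cells/well; overnight 37 C, 5% CO2; compound 5 h 37 C; LiveBLAzer B/G substrate 2.5 h RT; CellTiter-Glo 30 min RT; luminescence.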

[8] = qHTS assay to identify small molecule agonists of the peroxisome proliferator-activated receptor delta (PPARd) signaling pathway - cell viability counter screen (AID 743211); further: nearly all actives have a fitted effect of over 55% in size
Procedure, shortened: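 HEK293H PPARd-bla, 3000 cells/well; 5 h preincubation 37C/5% CO2; cpd in DMSO, 17 h 37C; B/G FRET substrate 2 h RT; CellTiter-Glo 30 min RT, luminescence.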

[9] = qHTS assay for small molecule activators of the heat shock response signaling pathway (AID 743210; active means well fitted activation curve with a large enough effect in the signal ratio in the repeat runs, with a control signal flat, not every such curve was filed as active; the % refers to the signal ratio; further: series mostly up to about 63 µM)
Procedure, shortened: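 Heat shock element–beta-lactamase HeLa reporter cells; qHTS with compounds for 5 h at 37 C; detection by FRET substrate fluorescence after 2.5 h at RT.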

[10] = target: Peroxisome proliferator-activated receptor gamma (Homo sapiens) (UniProt P37231); experiment: qHTS assay to identify small molecule antagonists of the peroxisome proliferator-activated receptor gamma (PPARg) signaling pathway (AID 743191; calls by dose curve; further: series mostly up to about 63 µM; nearly all actives have a fitted effect of over 30% in size)
Procedure, shortened: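 GeneBLAzer PPARg UAS-bla HEK293H cells carrying a UAS-driven beta-lactamase reporter were plated at 3000 cells/well, preincubated 5 h at 37C, then given compound for 17 h at 37C; LiveBLAzer B/G FRET substrate was read after 1 h at room temperature.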

Measured: Potency
On the % scale 0 is the no-effect control and ±100 the full control effect.

Oc1ccc(Cc2ccc(O)cc2)cc1
active: [5] 27.5 µM
not listed: [9] | [10]
inactive: all other assays above

C=C(Cl)CSC(=S)N(CC)CC
inactive: [1] | [2] | [3] | [4] | [6] | [8]

C=CC(=O)OCCN(C)C
not listed: [4] | [10]
inactive: all other assays above

COC1=CC(=O)O[C@@H](/C=C/c2ccccc2)C1
not listed: [5] | [10]
inactive: all other assays above

O=C(CCl)NCO
not listed: [5] | [10]
inactive: all other assays above

CCN[C@@H](C)Cc1cccc(C(F)(F)F)c1
not listed: [7] | [10]
inactive: all other assays above

CCc1cc(OC)c(C[C@H](C)N)cc1OC
active: [2] 63.7 µM
not listed: [5] | [10]
inactive: all other assays above

O=[N+]([O-])CCO
not listed: [5] | [9] | [10]
inactive: all other assays above

CCOC(=O)NC(C)(C)Cc1ccc(Cl)cc1
not listed: [4] | [10]
inactive: all other assays above

C[C@]12C=CC(=O)C=C1CC[C@@H]1[C@@H]2CC[C@@]2(C)[C@H]1CC[C@]2(C)O
not listed: [5] | [10]
inactive: all other assays above

CC1N=C(N)OC1c1ccccc1 (configuration not stated)
not listed: [7] | [10]
inactive: all other assays above

CCOC(=O)CCl
not listed: [5] | [10]
inactive: all other assays above

CON(C)C(=O)Nc1ccc(Br)c(Cl)c1
active: [1] 30.6 µM
not listed: [4] | [9] | [10]
inactive: all other assays above

O=C(Cl)OCc1ccccc1
not listed: [9] | [10]
inactive: all other assays above

CC(C)(C)c1cc(O)ccc1O
inactive: [2] | [3] | [4] | [7] | [9]
active: [1] 26.6 µM [middle of 4 runs] | [5] 3.86 µM

CCCCCCCCBr
not listed: [4] | [10]
inactive: all other assays above

O=P(O)(O)CN(CP(=O)(O)O)CP(=O)(O)O
not listed: [10]
inactive: all other assays above

O=C(O)C(Cl)Br (configuration not stated)
active: [5] 4.91 µM
not listed: [4] | [7] | [10]
inactive: all other assays above

Cc1ccc(Cl)c(O)c1
not listed: [10]
inactive: all other assays above

ClCOCCl
not listed: [4] | [10]
inactive: all other assays above

CCCOc1nn(C(=O)NS(=O)(=O)c2ccccc2C(=O)OC)c(=O)n1C
not listed: [1]
inactive: all other assays above

N#CC(Br)(Br)C(N)=O
not listed: [3] | [5] | [10]
inactive: all other assays above
